Results filed as inconclusive are left out. Active and inactive are the calls of the source. Unless noted, calls follow the shape of the dose curve; as a rule, active = well fitted curve in the direction sought with a large enough effect in the repeat runs; inconclusive = weak or mixed curves; inactive = no such curve, though single readings can be large; an effect the other way counts as inactive or inconclusive.
Assays:
[1] = qHTS assay for small molecules that induce genotoxicity in human embryonic kidney cells expressing luciferase-tagged ATAD5 (AID 651632); also: nearly all actives have a fitted effect of over 15% in size
Outline: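 Concentration-response screen for ATAD5 upregulation in HEK293T luciferase reporter cells; 16 hr treatment at 37C, then luminescence after 30 min with Amplite at room temperature.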

[2] = qHTS assay for small molecule agonists of the p53 signaling pathway - cell viability (AID 651633; calls by dose curve;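 also: p53RE-bla HCT reporter cells with a stable beta-lactamase p53 reporter; series mostly up to about 83 µM; nearly all actives have a fitted effect of over 30% in size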)
Outline: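 p53RE-bla cells, seeded at 4,000 per well and rested 5 h at 37 C/5% CO2, received compounds in DMSO for 16 h at 37 C. CellTiter-Glo was then added, and luminescence was read after 30 min at room temperature to gauge cytotoxicity.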

[3] = qHTS assay for small molecules that induce genotoxicity in human embryonic kidney cells expressing luciferase-tagged ATAD5 - cell viability (AID 651634; calls by dose curve; also: nearly all actives have a fitted effect of over 25% in size; also: potency is read from the fitted curve at half-maximal effect)
Outline: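 15.5 hr compound or vehicle exposure of HEK293T cells expressing luciferase-tagged ATAD5 at 37C; live-cell protease activity is read by fluorescence after 30 min of CellTiter-Fluor.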

[4] = qHTS assay for small molecule disruptors of the mitochondrial membrane potential - cell viability (AID 720634; calls by dose curve;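 also: human HepG2 liver cancer cells; series mostly up to about 83 µM; nearly all actives have a fitted effect of over 20% in size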)
Outline: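 In this qHTS format, HepG2 cells plated overnight were pinned with compound, incubated 1 hr, and assayed for ATP luminescence with CellTiter-Glo after m-MPI dye addition.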

[5] = qHTS assay for small molecule disruptors of the mitochondrial membrane potential (AID 720635); also: potency is read from the fitted curve at half-maximal effect
Outline: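 HepG2 cells (2,000/well) attached overnight at 37C, then took compound for 1 hr at 37C, 5% CO2. Mito-MPS dye was added for 30 min; fluorescence was read at 490/535 nm (monomers) and 540/590 nm (aggregates).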

[6] = qHTS assay to test for compound auto fluorescence at 590 nm (red) in HepG2 cells (AID 720674)
Outline: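 Intrinsic compound fluorescence in the red window (Ex/Em 540/590 nm) is measured in attached HepG2 cells exposed for 1 hr, DMSO vehicle as baseline, benchmarked to Rose Bengal sodium.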

[7] = qHTS assay to test for compound auto fluorescence at 535 nm (green) in HepG2 cells (AID 720675)
[8] = qHTS assay to test for compound auto fluorescence at 460 nm (blue) in HEK293 cells (AID 720678)
Outline: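 Intrinsic compound fluorescence is recorded in live HEK293 cultures after overnight incubation at 37C, 5% CO2, using excitation 405 nm and emission 460 nm. Values are referenced to triamterene.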

[9] = qHTS assay to test for compound auto fluorescence at 590 nm (red) in HEK293 cells (AID 720679)
Outline: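 Red autofluorescence, HEK293 cells: 2,000 cells/well; attach 4-5 hr 37C; add 23 nL cpd or DMSO; incubate o/n 37C 5% CO2; read Ex540/Em590; Rose Bengal sodium reference.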

[10] = qHTS assay to test for compound auto fluorescence at 535 nm (green) in HEK293 cells (AID 720680)
[11] = qHTS assay to test for compound auto fluorescence at 460 nm (blue) in HEK293 cell free culture (AID 720681)
Outline: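 Test compounds were pinned into cell-free culture medium (DMEM with 10% FBS) and fluorescence was read directly at Ex/Em 405/460 nm. Signals were expressed as fluorescence equivalents of triamterene, with DMSO vehicle as control.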

[12] = qHTS assay to test for compound auto fluorescence at 535 nm (green) in HEK293 cell free culture (AID 720682)
Outline: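 Each library compound, or DMSO control, is added by pintool to medium alone, comprising DMEM and 10% FBS. Emission at 535 nm following 485 nm excitation is quantified against fluorescein.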

[13] = qHTS assay to test for compound auto fluorescence at 590 nm (red) in HEK293 cell free culture (AID 720683)
Outline: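 Tox21 10K library compounds were pinned into cell-free DMEM with 10% FBS and fluorescence was read at excitation 540 nm. Activity is expressed as Rose Bengal sodium equivalency.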

[14] = qHTS assay to test for compound auto fluorescence at 590 nm (red) in HepG2 cell free culture (AID 720684)
Outline: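 Ex 540 / Em 590 nm read of compound in cell-free MEM (10% FBS). Rose Bengal sodium reference.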

[15] = qHTS assay to test for compound auto fluorescence at 460 nm (blue) in HepG2 cell free culture (AID 720685)
Outline: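 Cell-free plates of MEM plus 10% FBS received 23 nL compound or DMSO vehicle; blue-channel (405/460 nm) intensity scored against triamterene as reference fluorophore.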

[16] = qHTS assay to test for compound auto fluorescence at 535 nm (green) in HepG2 cell free culture (AID 720686)
[17] = qHTS assay to test for compound auto fluorescence at 460 nm (blue) in HepG2 cells (AID 720687)
Outline: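 Cells (2,000/well in MEM with 10% FBS) attached overnight at 37 C, then were exposed to compound or DMSO for 1 hr at 37 C, 5% CO2. Fluorescence read at Ex/Em 405/460 nm, expressed as triamterene-equivalent signal.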

[18] = target: Glucocorticoid receptor (Homo sapiens) (UniProt P04150); test: qHTS assay to identify small molecule agonists of the glucocorticoid receptor (GR) signaling pathway (AID 720691; active = well fitted activation curve with a large enough effect in the signal ratio in the repeat runs, not every such curve was filed as active; the % refers to the signal ratio)
Glucocorticoid receptor (Homo sapiens), sequence (P04150 whole entry, looked up): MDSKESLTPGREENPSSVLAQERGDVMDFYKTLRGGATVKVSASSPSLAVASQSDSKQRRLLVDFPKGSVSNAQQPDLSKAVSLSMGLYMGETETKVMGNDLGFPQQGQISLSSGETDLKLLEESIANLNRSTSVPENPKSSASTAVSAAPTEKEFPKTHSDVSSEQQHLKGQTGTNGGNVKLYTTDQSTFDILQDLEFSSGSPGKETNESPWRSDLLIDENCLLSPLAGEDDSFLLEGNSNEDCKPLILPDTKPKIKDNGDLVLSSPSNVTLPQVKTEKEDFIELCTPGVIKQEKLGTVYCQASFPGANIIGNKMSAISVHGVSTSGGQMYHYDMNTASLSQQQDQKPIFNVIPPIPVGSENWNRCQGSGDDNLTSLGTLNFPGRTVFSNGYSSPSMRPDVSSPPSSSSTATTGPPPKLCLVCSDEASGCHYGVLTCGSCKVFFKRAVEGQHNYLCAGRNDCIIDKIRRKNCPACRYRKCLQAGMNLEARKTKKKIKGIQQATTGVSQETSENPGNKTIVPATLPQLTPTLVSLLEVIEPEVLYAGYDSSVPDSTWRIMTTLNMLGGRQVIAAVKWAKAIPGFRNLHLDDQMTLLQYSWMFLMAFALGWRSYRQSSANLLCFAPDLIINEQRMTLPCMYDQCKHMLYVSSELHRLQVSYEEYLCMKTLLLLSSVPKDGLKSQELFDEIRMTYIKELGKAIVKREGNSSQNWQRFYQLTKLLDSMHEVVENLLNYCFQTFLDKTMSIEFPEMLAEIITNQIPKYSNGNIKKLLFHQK
Outline: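 Measures GR pathway activation through a GRE-beta-lactamase reporter stably integrated in HeLa cells, with 18 h compound treatment at 37 C and fluorescence detection using a FRET substrate.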

[19] = qHTS assay for small molecule agonists of the p53 signaling pathway (AID 651631; calls by dose curve; also: nearly all actives have a fitted effect of over 15% in size)
Outline: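 Beta-lactamase reporter activity under p53 response elements was quantified in HCT-116 cells by FRET fluorescence, following 16 h incubation with test compounds at 37 °C and 2 h substrate development at room temperature.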

[20] = target: Glucocorticoid receptor (Homo sapiens) (UniProt P04150); test: qHTS assay to identify small molecule antagonists of the glucocorticoid receptor (GR) signaling pathway (AID 720692; active = well fitted inhibition curve with a large enough effect in the signal ratio in the repeat runs, not every such curve was filed as active; the % refers to the signal ratio)
Outline: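 Tox21 10K library screened in concentration-response for blockade of dexamethasone (5 nM final)-induced GRE-bla reporter activity in HeLa cells; 18 h treatment, fluorescence read.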
% is scaled to controls: 0 for no effect and ±100 for the full control effect.

CCCCCCCCSCCO
inactive: Potency [1] | Potency [2] | Potency [3] | Potency [4] | outcome [6] | outcome [7] | Potency [8] | outcome [9] | outcome [10] | Potency [11] | outcome [12] | outcome [13] | outcome [14] | Potency [15] | outcome [16] | Potency [17] | Potency [18]
active: Potency [5] 24.3 µM

O=[N+]([O-])c1cccc(S(=O)(=O)NCCNS(=O)(=O)c2cccc([N+](=O)[O-])c2)c1
inactive: Potency [19] | Potency [2] | Potency [3] | outcome [6] | outcome [7] | Potency [8] | outcome [9] | Potency [11] | outcome [12] | outcome [13] | outcome [14] | Potency [15] | outcome [16] | Potency [17] | Potency [18]
active: Potency [5] 11.9 µM

CCCC(=O)O[C@]1(C(=O)COC(=O)CC)CC[C@H]2[C@@H]3CCC4=CC(=O)CC[C@]4(C)[C@H]3[C@@H](O)C[C@@]21C
inactive: Potency [1] | Potency [2] | Potency [3] | Potency [4] | Potency [5] | outcome [6] | outcome [7] | Potency [8] | outcome [9] | outcome [10] | Potency [11] | outcome [12] | outcome [13] | outcome [14] | Potency [15] | outcome [16] | Potency [17]

CC#N
inactive: Potency [1] | Potency [2] | Potency [3] | Potency [4] | Potency [5] | outcome [6] | outcome [7] | Potency [8] | outcome [9] | outcome [10] | Potency [11] | outcome [12] | outcome [13] | outcome [14] | Potency [15] | outcome [16] | Potency [17] | Potency [18] | Potency [20]

CC1(C)C2=CCCC(C)(C)[C@]23CC[C@H]1C3
inactive: Potency [1] | Potency [2] | Potency [3] | Potency [4] | Potency [5] | outcome [6] | outcome [7] | Potency [8] | outcome [9] | outcome [10] | Potency [11] | outcome [12] | outcome [13] | outcome [14] | Potency [15] | outcome [16] | Potency [17] | Potency [18]

Nc1ccc(S(=O)(=O)O)cc1
inactive: Potency [19] | Potency [2] | Potency [3] | Potency [4] | outcome [6] | outcome [7] | Potency [8] | outcome [9] | outcome [10] | Potency [11] | outcome [12] | outcome [13] | outcome [14] | Potency [15] | outcome [16] | Potency [17]

COc1ccccc1N=Nc1c(S(=O)(=O)O)cc2cc(S(=O)(=O)O)cc(NC(C)=O)c2c1O
inactive: Potency [19] | Potency [2] | Potency [4] | outcome [6] | outcome [7] | Potency [8] | outcome [9] | outcome [10] | Potency [11] | outcome [12] | outcome [13] | outcome [14] | Potency [15] | outcome [16] | Potency [18]
active: Potency [3] 28.8 µM

CCCCCCCCCCCCCCCCBr
inactive: Potency [19] | Potency [2] | Potency [3] | Potency [4] | fluorescence, relative to Rose Bengal [6] 0.0532% [at 18.6 µM] | fluorescence, % of fluorescein control [7] 0.118% [at 18.6 µM] | fluorescence, % of triamterene [8] -0.0281% [at 18.6 µM] | fluorescence, % of fluorescent control [9] -0.108% [at 18.6 µM] | fluorescence, % of fluorescein [10] -0.0178% [at 18.6 µM] | fluorescence, % of fluorescent control [11] 0.102% [at 18.6 µM] | activity change [12] 0.0082% [at 18.6 µM] | fluorescence, % of fluorescent control [13] 0.0252% [at 18.6 µM] | fluorescence, % of Rose Bengal [14] 0.119% [at 18.6 µM] | fluorescence, % of fluorescent control [15] -0.0045% [at 18.6 µM] | fluorescence, % of fluorescein control [16] 0.0028% [at 18.6 µM] | fluorescence, % of fluorescent control [17] -0.0027% [at 18.6 µM]
